From PubChem BioAssay (Tox21) come the findings set out here.

SMILES strings stand for the structures. Unmarked numbers belong to inactive results. Records with an inconclusive call do not appear. Calls of active or inactive are those of the source. Unless noted, calls come from the whole dose curve; as a rule, active = well fitted curve in the direction sought with a large enough effect in the repeat runs; inconclusive = weak or mixed curves; inactive = no such curve, though single readings can be large; an effect the other way counts as inactive or inconclusive.

Assay [1] concerns the target Luciferin 4-monooxygenase (Photinus pyralis) (UniProt P08659). The assay can be described thus: qHTS assay to identify small molecule inhibitors of firefly luciferase (AID 1224835). Note: nearly all actives have a fitted effect of over 25% in size. Note: potency is the fitted concentration of half-maximal effect. The procedure, abridged: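 Biochemical qHTS: compounds run as interplate titrations against purified firefly enzyme, with D-luciferin and ATP each at its KM concentration. Light output recorded by CCD imaging.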
(In general: qHTS replaces the single test concentration by a dilution series.)

A short description of assay [2]: qHTS assay to identify small molecule agonists of the constitutive androstane receptor (CAR) signaling pathway - cell viability counter screen (AID 1224836). Note: nearly all actives have a fitted effect of over 45% in size. The procedure, abridged: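 23 h treatment, 37 C, 5% CO2. Cell line: HepG2 stably expressing hCAR with a CYP2B6-2.2kb construct. Co-treatment: PK11195, 0.75 uM final. Read-out: CellTiter-Fluor fluorescence intensity.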

The nature of assay [3]: qHTS assay to identify small molecule antagonists of the constitutive androstane receptor (CAR) signaling pathway - cell viability counter screen (AID 1224837). Note: nearly all actives have a fitted effect of over 45% in size. In short, it runs like this:
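Using CellTiter-Fluor, viability is scored in HepG2 cells stably carrying hCAR and a 2.2kb CYP2B6 reporter after 23 hr compound exposure across 15 concentrations, with CITCO present at 50 nM.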

Assay [4] deals with Nuclear receptor subfamily 1 group I member 3 (Homo sapiens) (UniProt Q14994). The assay is described as follows: qHTS assay to identify small molecule agonists of the constitutive androstane receptor (CAR) signaling pathway (AID 1224839).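 Note: HepG2 cells stably carrying human CAR and a CYP2B6 luciferase reporter; nearly all actives have a fitted effect of over 15% in size.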 The procedure, abridged:
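Compounds tested at 15 concentrations on HepG2 cells stably harbouring hCAR and CYP2B6-2.2kb reporter constructs, co-treated with PK11195 (0.75 uM final), 24 h at 37 C; luminescent reporter signal quantified.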

The nature of assay [5]: qHTS assay to identify small molecule antagonists of the estrogen related receptor signaling pathway with the pleiotropic PPARgamma coactivator (PGC) from Tox21 10K library - cell viability counter screen (AID 1224840; active = well fitted cell-killing curve with a large enough effect in the repeat runs, not every such curve was filed as active; note: nearly all actives have a fitted effect of over 40% in size). The procedure, abridged:
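Here the PGC/ERR cells serve as a cytotoxicity control: they are exposed to compounds for 17.5 hours at 37 C, and live-cell signal is quantified using CellTiter-Fluor fluorescence.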

In assay [6] the target is Thyrotropin receptor (Homo sapiens) (UniProt P16473). The assay is described as follows: qHTS assay to identify small molecule agonists of the thyroid stimulating hormone receptor (TSHR) signaling pathway (AID 1224843; calls by dose curve; note: nearly all actives have a fitted effect of over 45% in size). In short, it runs like this: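 TSHR-HEK293 cells in agonist mode, 30 min room-temperature step, then cAMP measured by competitive HTRF (cAMP-d2 with anti-cAMP cryptate) after 1 h at room temperature. Tested at 15 concentrations in triplicate.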

Assay [7] can be described thus: qHTS assay to identify small molecule agonists of the hypoxia (HIF-1) signaling pathway - cell viability counter screen (AID 1224844; calls by dose curve; note: nearly all actives have a fitted effect of over 50% in size). The procedure, abridged: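 Multiplexed with the HRE beta-lactamase assay, this viability read used CellTiter-Glo luminescence (30 min, RT) on HRE-bla ME-180 cells treated 17 hrs with compounds in 0.5% dialyzed FBS medium.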
A short description of assay [8]: qHTS assay to identify small molecule agonists of H2AX (AID 1224845; active = well fitted activation curve with a large enough effect in the signal ratio in the repeat runs, not every such curve was filed as active; the % refers to the signal ratio). The procedure, abridged:
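Wild-type CHO-K1 cells, plated overnight, exposed 3hr at 37C to 15 concentrations (0.76% DMSO final). Lysed, then HTRF anti-pH2AX (S139) cryptate and anti-H2AX-d2 antibodies, 24 hr room temperature; 665/620 nm emission read.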

Assay [9] is described as follows: qHTS assay to identify small molecule agonists of the hypoxia (HIF-1) signaling pathway (AID 1224846; active = well fitted activation curve with a large enough effect in the signal ratio in the repeat runs, not every such curve was filed as active; the % refers to the signal ratio). The procedure, abridged:
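Hypoxia-pathway activation was scored as increased beta-lactamase from an HRE-controlled reporter in ME-180 cells; plated at 2,000 cells per well with 0.5% dialyzed FBS, they were exposed 17 hrs to compounds and then given CCF4-AM.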

The nature of assay [10]: qHTS assay to identify small molecule agonists of H2AX - cell viability counter screen (AID 1224847; calls by dose curve; note: top concentration of the series differs between compounds; nearly all actives have a fitted effect of over 30% in size). In short, it runs like this: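 Compounds tested at 15 concentrations were incubated 3 hr at 37C with wild-type CHO-K1 cells; cellular ATP-based luminescence (CellTiter-Glo) indicated viability.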
Assay [11] in a line: qHTS RealTime-Glo MT Cell Viability Assay in HepG2 cells - 24 hour (AID 1224867). Note: nearly all actives have a fitted effect of over 50% in size. In short, it runs like this: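 Cells + NanoLuc/prosubstrate dispensed (600 cells/well) → 5 h at 37 C/5% CO2 → compounds in DMSO transferred → 40 h incubation at 37 C, luminescence read at 0, 8, 16, 24, 32, 40 h.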
Assay [12] in a line: qHTS RealTime-Glo MT Cell Viability Assay in HEK293 cells - 32 hour (AID 1224868). Note: top concentration of the series differs between compounds; nearly all actives have a fitted effect of over 50% in size. In short, it runs like this: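 Tox21 10K qHTS, HEK293, 600 cells/well, RealTime-Glo reagent co-dispensed with cells; 5 h preincubation, compound by pintool, 37 C, luminescence at 0–40 h.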
The nature of assay [13]: A CellTox Green Cytotoxicity Assay to monitor cytotoxicity in HEK293 cells - 0 hour (AID 1224869). Note: nearly all actives have a fitted effect of over 50% in size. The procedure, abridged: (§1)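 Seeding of HEK293 cells together with cytotoxicity dye preceded a 5 h incubation at 37 C/5% CO2. Test compounds in DMSO were then added and fluorescence monitored across 40 h.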
Assay [14] can be described thus: qHTS RealTime-Glo MT Cell Viability Assay in HepG2 cells - 40 hour (AID 1224870). Note: nearly all actives have a fitted effect of over 50% in size. In short, it runs like this: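 HepG2 cells (600/well) mixed with RealTime-Glo MT reagent, settled 5 h at 37 C/5% CO2 before compound addition. Nonlytic NanoLuc luminescence from viable-cell prosubstrate reduction read repeatedly during 40 h treatment at 37 C.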
Assay [15] in a line: A CellTox Green Cytotoxicity Assay to monitor cytotoxicity in HEK293 cells - 40 hour (AID 1224871). Note: nearly all actives have a fitted effect of over 45% in size. The procedure, abridged: as §1
Assay [16] in a line: qHTS assay to identify small molecule antagonists of the estrogen related receptor signaling pathway with the pleiotropic PPARgamma coactivator (PGC) from Tox21 10K library (AID 1224841; call rule not given here). In short, it runs like this:
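Each well held 2,000 PGC/ERR cells, pre-incubated six hours (37 C, 5% CO2). Test substances in DMSO were added by pin tool and left for 18 h at 37 C before luciferase detection by One-Glo.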

The nature of assay [17]: qHTS assay to identify small molecule agonists of the estrogen related receptor signaling pathway with the pleiotropic PPARgamma coactivator (PGC) from Tox21 10K library (AID 1224842). Note: nearly all actives have a fitted effect of over 15% in size. The procedure, abridged:
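PGC/ERR reporter cell line, 2,000 cells per well, incubated 6 h at 37 C before 23 nL compound in DMSO was added. After 18 h at 37 C, One-Glo luminescence read following 30 min at room temperature.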

Assay [18] is described as follows: qHTS assay to identify small molecule antagonists of the estrogen related receptor (ERR) signaling pathway from Tox21 library (AID 1224848). Note: nearly all actives have a fitted effect of over 50% in size. In short, it runs like this:
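ERR reporter cell line (from NTP) seeded 2,000 cells/well, rested 6 h at 37 C/5% CO2, then pin-dosed with compounds in DMSO. After 18 h at 37 C, ONE-Glo added; luminescence read after 30 min at room temperature.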

Assay [19] is described as follows: qHTS assay to identify small molecule agonists of the estrogen related receptor (ERR) signaling pathway from Tox21 library (AID 1224849; calls by dose curve; note: nearly all actives have a fitted effect of over 15% in size). The note with it: ERR reporter cell line, ONE-Glo luciferase, 18 h; at 92.4 µM (top of the series) unless noted. The procedure, abridged:
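Six hours post-seeding at 37 C/5% CO2, ERR cells receive DMSO-solubilised compounds; after 18 h at 37 C, ONE-Glo reagent is applied and luminescence recorded.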
% is set by controls: 0 for no effect and ±100 for the full control effect.

Nuclear receptor subfamily 1 group I member 3 (Homo sapiens), sequence (Q14994 whole entry, looked up): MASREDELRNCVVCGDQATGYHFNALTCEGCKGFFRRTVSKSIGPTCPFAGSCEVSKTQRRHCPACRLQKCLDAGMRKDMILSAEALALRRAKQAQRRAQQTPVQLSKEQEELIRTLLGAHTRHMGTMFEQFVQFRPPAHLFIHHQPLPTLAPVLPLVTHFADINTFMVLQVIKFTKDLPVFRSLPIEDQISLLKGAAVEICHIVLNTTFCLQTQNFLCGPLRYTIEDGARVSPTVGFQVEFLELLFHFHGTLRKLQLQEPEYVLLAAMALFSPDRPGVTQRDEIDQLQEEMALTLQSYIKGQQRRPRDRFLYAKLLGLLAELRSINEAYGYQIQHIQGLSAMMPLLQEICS
Luciferin 4-monooxygenase (Photinus pyralis), sequence (P08659 whole entry, looked up): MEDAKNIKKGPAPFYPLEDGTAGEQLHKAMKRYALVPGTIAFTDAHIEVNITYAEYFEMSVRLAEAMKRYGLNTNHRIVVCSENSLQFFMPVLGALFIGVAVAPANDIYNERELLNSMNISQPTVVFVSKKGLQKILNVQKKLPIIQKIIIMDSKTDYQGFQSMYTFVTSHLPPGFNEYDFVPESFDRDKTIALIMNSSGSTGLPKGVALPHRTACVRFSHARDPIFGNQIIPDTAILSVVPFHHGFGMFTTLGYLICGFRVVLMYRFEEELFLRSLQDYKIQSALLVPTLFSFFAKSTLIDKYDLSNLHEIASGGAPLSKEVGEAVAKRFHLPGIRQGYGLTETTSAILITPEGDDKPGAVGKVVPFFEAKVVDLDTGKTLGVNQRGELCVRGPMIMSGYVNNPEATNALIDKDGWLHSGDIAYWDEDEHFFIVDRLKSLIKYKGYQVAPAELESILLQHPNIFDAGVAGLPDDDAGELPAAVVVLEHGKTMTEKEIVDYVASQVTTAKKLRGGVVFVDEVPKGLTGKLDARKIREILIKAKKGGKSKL
Thyrotropin receptor (Homo sapiens), sequence (P16473 whole entry, looked up): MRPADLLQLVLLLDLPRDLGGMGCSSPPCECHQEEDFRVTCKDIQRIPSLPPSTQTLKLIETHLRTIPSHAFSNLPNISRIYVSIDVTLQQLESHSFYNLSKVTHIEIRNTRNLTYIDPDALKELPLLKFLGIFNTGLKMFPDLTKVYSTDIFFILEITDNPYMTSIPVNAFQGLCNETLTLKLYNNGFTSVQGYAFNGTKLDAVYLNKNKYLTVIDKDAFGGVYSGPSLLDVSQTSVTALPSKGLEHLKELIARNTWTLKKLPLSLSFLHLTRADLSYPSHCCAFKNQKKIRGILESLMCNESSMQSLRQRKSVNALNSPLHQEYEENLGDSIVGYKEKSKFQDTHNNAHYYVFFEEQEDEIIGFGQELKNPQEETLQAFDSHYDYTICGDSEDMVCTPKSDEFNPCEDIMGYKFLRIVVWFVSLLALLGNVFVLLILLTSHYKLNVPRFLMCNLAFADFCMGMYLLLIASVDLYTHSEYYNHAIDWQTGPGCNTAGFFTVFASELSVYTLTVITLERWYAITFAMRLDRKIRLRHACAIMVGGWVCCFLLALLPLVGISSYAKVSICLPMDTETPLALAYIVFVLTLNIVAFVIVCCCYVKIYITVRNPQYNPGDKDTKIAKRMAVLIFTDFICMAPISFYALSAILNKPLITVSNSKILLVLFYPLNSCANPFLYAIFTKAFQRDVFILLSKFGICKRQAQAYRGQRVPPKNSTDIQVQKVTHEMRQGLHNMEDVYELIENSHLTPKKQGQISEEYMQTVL

`FC(F)(F)C(Cl)(Cl)Cl`: the Potency result in assay [1], in assay [2], in assay [3], in assay [4], in assay [5] and in [6] was “inactive” in each case. In addition, the Potency entry in assay [7], in assay [8], in [10], in assay [11], in [12] and in assay [13] was “inactive” throughout. Further, the Potency result in assay [14] and in assay [15] was “inactive” throughout. The result in [9] was inactive.
Turning to `O=C1CCCc2ccccc21`, the Potency result in assay [1], in [2], in assay [3], in [4], in [5] and in assay [16] was “inactive” throughout. Further, the Potency result in [17], in assay [7], in assay [8], in assay [10], in assay [18] and in assay [11] was “inactive” each time. The Potency entry in [12], in assay [13] and in assay [15] was “inactive” throughout. In assay [9], the molecule was called inactive. Besides, in [19], the activity change, positive = activation is 6.42%.
For the molecule `CCN(CCCc1ccccc1)CCCc1ccccc1`, the Potency result in assay [1], in assay [2], in assay [3], in [5], in assay [17] and in [6] was “inactive” each time. In addition, the Potency result in assay [7], in assay [8], in assay [10], in [18], in assay [11] and in assay [13] was “inactive” each time. Also, the Potency entry in assay [15] was “inactive”. For the same molecule, the activity change, positive = activation in [19] is -7.88% [at 42.5 µM].
With `Oc1ccccc1C=NCc1ccccc1`, in assay [1], the Potency was 34.7 µM (active). Further, the Potency entry in assay [2], in [3], in assay [5], in [6], in [7] and in assay [8] was “inactive” each time. In addition, the Potency entry in [10], in [11], in assay [12], in [13], in [14] and in assay [15] was “inactive” each time. For the same molecule, in assay [9], the molecule was called inactive.
Take `NCCCN1CCN(CCCN)CC1`: the Potency entry in assay [1], in [2], in [3], in [4], in assay [5] and in assay [6] was “inactive” each time. Further, the Potency result in assay [8], in assay [10], in assay [11], in [12], in [13] and in assay [14] was “inactive” in each case. The Potency entry in assay [15] was “inactive”. Further, the result in assay [9] was inactive.
Regarding `CC(C)O`, the Potency result in assay [1], in assay [2], in assay [3], in [4], in assay [5] and in [6] was “inactive” each time. Moreover, the Potency result in assay [10], in assay [11], in assay [13], in assay [14] and in [15] was “inactive” in each case.
For the molecule `CCCCC(=O)O[C@]1(C(=O)CO)[C@H](C)C[C@H]2[C@@H]3CCC4=CC(=O)C=C[C@]4(C)[C@@]3(F)[C@@H](O)C[C@@]21C`, the Potency result in assay [1], in [2], in [3], in [5], in assay [16] and in [17] was “inactive” each time. Moreover, the Potency entry in [6], in assay [7], in [8], in assay [10], in assay [18] and in [11] was “inactive” in each case. Moreover, the Potency entry in [12], in assay [13], in [14] and in assay [15] was “inactive” throughout. Further, the result in assay [9] was inactive. Further, the activity change, positive = activation in [19] was -4.32% [at 42.5 µM].
As to `C[C@@H]1CN(c2c(F)c(N)c3c(=O)c(C(=O)O)cn(C4CC4)c3c2F)C[C@H](C)N1`, in [1], the activity change, negative = inhibition was 0.766% [at 23.6 µM]. Further, the viability change, negative = cytotoxic in assay [2] is -2.59% [at 19 µM]; in assay [5], -4.64% [at 19 µM]. Besides, the activity change, negative = cytotoxicity in assay [3] is 0.653% [at 19 µM]; in [7] it was -0.675% [at 15.8 µM]; in [10], 2.57% [at 31.6 µM]; in assay [11], 2.81% [at 15.8 µM]. Besides, the activation was 4.51% [at 19 µM] in assay [6] and 0.203% [at 15.8 µM] in [9]. For the same molecule, in assay [8], the activation (H2AX phosphorylation) is 0.193% [at 31.6 µM]. The values for the activity change, negative = cytotoxic in assay [12] and in assay [14] were -1.37% [at 15.8 µM] and -0.442% [at 15.8 µM], respectively. For the same molecule, the cytotoxicity in assay [13] was 8.42% [at 15.8 µM]. Further, the cytotoxicity increase in [15] was 6.32% [at 15.8 µM].
